Data taken from PubChem BioAssay (NCATS).
Results filed as inconclusive are left out. Activity calls are given as the source filed them. Unless noted, the call rests on the fitted dose curve; in most records, active means well fitted curve in the direction sought with a large enough effect; inconclusive means small, poorly fitted or top-dose-only effect, or another doubt; inactive means no such curve, though single readings can be large; an effect the other way counts as inactive or inconclusive.

Key:
[1] = qHTS assay for measurement of the activity of small molecule inhibitors on Zika virus induced Caspase-3 activity in human iPSC derived neural progenitor cells (hNPCs) (AID 1224857); further: nearly all actives have a fitted effect of over 65% in size; further: potency means the concentration at half of the fitted maximal effect; on activity change, negative = inhibition: % of control where 0% means no effect
Summary of the method: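 Zika virus (2 FFU/cell) infection of human iPSC-derived NPCs, 6 h, following 1 h compound preincubation. Read-out: Caspase-Glo 3/7 luminescence.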

[2] = P-glycoprotein substrates identified in KB-8-5-11 adenocarcinoma cell line, qHTS therapeutic library screen (AID 1346987); further: nearly all actives have a fitted effect of over 65% in size; further: potency means the concentration at half of the fitted maximal effect
Summary of the method: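 Steps: plate 500 KB-8-5-11 cells/well in DMEM + 10% FCS (colchicine removed); pin compounds in dose-response; incubate 72 h, 37 degree C, 5% CO2; add CellTiter-Glo, 5 min; read luminescence.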

[3] = biological target: T1, Tyrosine-protein phosphatase non-receptor type substrate 1 (Homo sapiens) + Leukocyte surface antigen CD47 (Homo sapiens) (UniProt P78324+Q08722); assay: CD47-SIRPalpha protein protein interaction - LANCE assay qHTS validation (AID 1347057; active means well fitted curve in the direction sought with a large enough effect in the signal ratio, with a control signal flat, not every such curve was filed as active; the % refers to the signal ratio; further: series mostly up to about 38 µM; 0% is about no effect)
Summary of the method: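 First, His-tagged CD47 and Eu-labelled anti-His antibody met the compound for 30 min; next, site-specifically biotinylated SIRPalpha was added for 30 min; finally streptavidin-APC was added before reading the TR-FRET ratio.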

[4] = biological target: T1, Tyrosine-protein phosphatase non-receptor type substrate 1 (Homo sapiens) + Leukocyte surface antigen CD47 (Homo sapiens); assay: CD47-SIRPalpha protein protein interaction - Alpha assay qHTS validation (AID 1347059);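 further: bead proximity luminescence from CD47 binding SIRPalpha after compound preincubation with SIRPalpha; on the % scale 0 is the no-effect control and ±100 the full control effect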
Summary of the method: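 Soluble extracellular domains: Avi-tag biotinylated SIRPalpha (25 nM) preincubated 30 min RT with compound, then 6His-CD47 (12.5 nM) 30 min; Ni-NTA acceptor and streptavidin donor beads (10 ug/mL) 30 min, AlphaScreen read. PBS pH 7.4, 0.05% IGEPAL.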

[5] = Natriuretic polypeptide receptor (hNpr1) antagonism - Pilot counterscreen GloSensor control cell line (AID 1347045; calls by dose curve; further: series mostly up to about 38 µM; on the % scale 0 is the no-effect control and ±100 the full control effect)
Summary of the method: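 Luminescence was read before and 20 min after adding 50 uM SNP, which stimulates soluble guanylyl cyclase. The HEK293 cells expressing the GloSensor cGMP sensor had been preloaded with 2% reagent for 2 h and treated with compound.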

[6] = biological target: Atrial natriuretic peptide receptor 1 (Homo sapiens) (UniProt P16066); assay: Natriuretic polypeptide receptor (hNpr1) antagonism - Pilot screen (AID 1347049; calls by dose curve;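 further: agonist-evoked cGMP luminescence read 20 min after hNppA addition; series mostly up to about 58 µM; on the % scale 0 is the no-effect control and ±100 the full control effect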)
Summary of the method: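 HEK293 cells co-expressing hNpr1 and the GloSensor pGS-40F cGMP luciferase sensor were preloaded with 2% GloSensor reagent for 2 h. Compounds were added for 30 min at room temperature, then cells were stimulated with 0.1 nM hNppA for 20 min before luminescence readout.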

[7] = biological target: Atrial natriuretic peptide receptor 2 (Homo sapiens) (UniProt P20594); assay: Natriuretic polypeptide receptor (hNpr2) antagonism - Pilot subtype selectivity assay (AID 1347050; calls by dose curve; further: on the % scale 0 is the no-effect control and ±100 the full control effect)
Summary of the method: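 cGMP-sensor HEK293/hNpr2 cells; 2% GloSensor reagent 2 h RT; compounds 30 min; baseline luminescence read; 1 nM hNppC agonist 20 min RT; final luminescence read by CCD camera. Antagonism = reduced post-agonist signal.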

[8] = NS1 protein of Zika virus - qHTS assay to identify small molecule inhibitors in human HEK 293 cells (AID 1347053);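 further: series mostly up to about 46 µM; plate controls were infected untreated cells for no effect and uninfected cells for full effect; nearly all actives have a fitted effect of over 55% in size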
Summary of the method: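 HEK 293; 20 h pre-culture, 37 C/5% CO2; cpd 1 h pre-infection; ZIKV MR766, MOI = 0.5, 24 h, 37 C; TR-FRET NS1 readout (two anti-NS1 Abs); norm. to no-virus vs infected.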

[9] = biological target: Parathyroid hormone/parathyroid hormone-related peptide receptor (Homo sapiens) (UniProt Q03431); assay: qHTS for PTHR1 Agonists: Optimization Screen against the NCGC LOPAC library (AID 1347079);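 further: GloSensor cAMP luminescence in HEK-293 GP2 cells expressing human PTHR1 with IBMX; 0% is about no effect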
Summary of the method: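 Agonist readout: GloSensor cAMP luminescence, read after 15 min at room temperature. HEK-293-derived GP2 line carries PTHR1; compounds tested as a titration for 1 hr at 37C in presence of IBMX. M-PTH (1-15) served as control.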

[10] = qHTS of pediatric cancer cell lines to identify multiple opportunities for drug repurposing: Primary screen for TC32 cells (AID 1347089); further: on the % scale 0 is the no-effect control and ±100 the full control effect; nearly all actives have a fitted effect of over 60% in size
Summary of the method: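 A viability screen of TC32 cells was run over 48 h, with primary MIPE doses spanning 0.78 nM–46 µM and NPC doses 0.59 nM–46 µM. ATP luminescence (CellTiter-Glo) served as the read-out.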

[11] = qHTS of pediatric cancer cell lines to identify multiple opportunities for drug repurposing: Primary screen for DAOY cells (AID 1347090); further: nearly all actives have a fitted effect of over 55% in size; further: potency means the concentration at half of the fitted maximal effect;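 on activity change, negative = cytotoxic: series mostly up to about 46 µM; plate controls were DMSO for no effect and bortezomib for full effect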
Summary of the method: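 Eight- or eleven-point concentration series, 48 h treatment at 37 degrees C in growth media; readout CellTiter-Glo luminescence. Potency and efficacy were taken from the concentration-response curves.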

[12] = qHTS assay for measurement of the activity of small molecule inhibitors on Zika virus induced Caspase-3 activity in human astrocytoma cells (AID 1224859); further: potency means the concentration at half of the fitted maximal effect;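 on activity change, negative = inhibition: plate controls were ZIKV-infected untreated cells for no effect and uninfected cells for full effect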
Summary of the method: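 Caspase activation in ZIKV-infected SNB-19 cells (2 FFU/cell, 6 h) measured by Caspase-Glo 3/7 luminescence after 30 min RT; compound pre-incubated 1 h; normalised to uninfected and infected controls.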

[13] = biological target: T1, Tyrosine-protein phosphatase non-receptor type substrate 1 (Homo sapiens) + Leukocyte surface antigen CD47 (Homo sapiens); assay: CD47-SIRPalpha protein protein interaction - HTRF assay qHTS validation (AID 1347058; active means well fitted curve in the direction sought with a large enough effect in the signal ratio, not every such curve was filed as active; the % refers to the signal ratio; further: series mostly up to about 38 µM; 0% is about no effect)
Summary of the method: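 TR-FRET read (Ch1/Ch2 ratio) of soluble extracellular CD47 and Avi-biotinylated SIRPalpha domains in PBS pH 7.4 with 0.05% IGEPAL; 7-point compound titration. Sequential 30 min room-temperature steps; non-biotinylated SIRPalpha as control inhibitor.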

[14] = qHTS assay to identify small molecule inhibitors of chordoma cells - UCH-1 (AID 1259355); further: on the % scale 0 is the no-effect control and ±100 the full control effect; nearly all actives have a fitted effect of over 55% in size
Summary of the method: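 Luminescent ATP read-out (CellTiter-Glo, 30min at room temperature) measured viability of UCH-1 cells exposed for 48hr to test drugs at 15 concentrations, co-dosed with a five-agent combination of auranofin, camptothecin, doxorubicin, rubitecan and topotecan.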

[15] = qHTS assay to identify small molecule inhibitors of chordoma cells - UCH-2 (AID 1259356)
[16] = Identifying Small Molecule Inhibitors of Pancreatic Cancer Stem Cells (SN12C, Adherent) (AID 1259358);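 further: cell survival measured after 48 h of compound exposure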; further: potency means the concentration at half of the fitted maximal effect
Summary of the method: (§1)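 After a 4 h attachment period, compounds were pinned into wells and cultures held 48 h under standard incubator conditions. Viability was then measured as CellTiter-Glo luminescence following 10 min at room temperature.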

[17] = Identifying Small Molecule Inhibitors of Pancreatic Cancer Stem Cells (SN12C, Spheroid) (AID 1259360);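 further: 100% = DMSO-treated cells and 0% = wells without cells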
Summary of the method: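 Monolayer and spheroid cultures are compared. Spheroids form over 14 days in stem cell medium on hydrogel-coated low-attachment plates, then are exposed to compound for 48 h before CellTiter-Glo luminescence.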

[18] = Identifying Small Molecule Inhibitors of Pancreatic Cancer Stem Cells (A278, Adherent) (AID 1259361);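 further: viability read after 48 h compound exposure; 100% = DMSO-treated cells and 0% = cell-free media-only wells; nearly all actives have a fitted effect of over 35% in size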
Summary of the method: as §1

[19] = Identifying Small Molecule Inhibitors of Pancreatic Cancer Stem Cells (Panc1, Spheroid) (AID 1259359); settings: Panc1 spheroid cancer stem cell viability;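 further: potency means the concentration at half of the fitted maximal effect; compound exposure lasted 48 h before reading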
Summary of the method: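 Adherent (2D) versus sphere (3D) formats; spheres generated 14 d in SCM beforehand. Compound transferred by pin tool after 4 h, 48 h incubation, CellTiter-Glo endpoint.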

[20] = Identifying Small Molecule Inhibitors of Pancreatic Cancer Stem Cells (Panc1, Adherent) (AID 1259362); settings: viability; further: potency means the concentration at half of the fitted maximal effect
Summary of the method: as §1

Sequence of Atrial natriuretic peptide receptor 2 (Homo sapiens) (P20594 whole entry, looked up): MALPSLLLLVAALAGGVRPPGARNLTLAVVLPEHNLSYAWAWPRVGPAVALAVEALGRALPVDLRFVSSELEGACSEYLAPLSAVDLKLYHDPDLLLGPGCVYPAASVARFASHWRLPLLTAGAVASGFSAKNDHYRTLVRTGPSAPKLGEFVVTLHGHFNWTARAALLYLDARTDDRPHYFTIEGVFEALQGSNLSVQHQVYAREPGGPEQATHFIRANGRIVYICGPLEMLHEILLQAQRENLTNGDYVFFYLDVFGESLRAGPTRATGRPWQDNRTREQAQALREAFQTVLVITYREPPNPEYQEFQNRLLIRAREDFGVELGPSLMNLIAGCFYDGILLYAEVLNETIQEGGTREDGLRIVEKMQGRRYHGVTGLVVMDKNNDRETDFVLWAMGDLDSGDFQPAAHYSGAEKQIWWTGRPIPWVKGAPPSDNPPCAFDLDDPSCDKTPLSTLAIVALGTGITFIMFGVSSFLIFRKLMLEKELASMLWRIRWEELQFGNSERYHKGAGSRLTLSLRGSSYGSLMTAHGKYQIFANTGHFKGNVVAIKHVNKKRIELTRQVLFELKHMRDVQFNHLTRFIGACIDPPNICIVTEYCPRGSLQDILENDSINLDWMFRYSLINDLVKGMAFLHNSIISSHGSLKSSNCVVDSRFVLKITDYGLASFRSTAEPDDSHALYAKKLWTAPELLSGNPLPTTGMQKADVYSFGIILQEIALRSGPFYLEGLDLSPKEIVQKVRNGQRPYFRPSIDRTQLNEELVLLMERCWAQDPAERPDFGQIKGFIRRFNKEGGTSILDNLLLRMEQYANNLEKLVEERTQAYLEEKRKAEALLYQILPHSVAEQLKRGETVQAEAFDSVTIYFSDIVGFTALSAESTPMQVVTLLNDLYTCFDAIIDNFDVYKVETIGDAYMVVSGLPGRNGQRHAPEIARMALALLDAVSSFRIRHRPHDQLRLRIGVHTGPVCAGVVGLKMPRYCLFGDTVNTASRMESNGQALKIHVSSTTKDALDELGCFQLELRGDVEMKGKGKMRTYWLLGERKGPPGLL
Sequence of Atrial natriuretic peptide receptor 1 (Homo sapiens) (P16066 whole entry, looked up): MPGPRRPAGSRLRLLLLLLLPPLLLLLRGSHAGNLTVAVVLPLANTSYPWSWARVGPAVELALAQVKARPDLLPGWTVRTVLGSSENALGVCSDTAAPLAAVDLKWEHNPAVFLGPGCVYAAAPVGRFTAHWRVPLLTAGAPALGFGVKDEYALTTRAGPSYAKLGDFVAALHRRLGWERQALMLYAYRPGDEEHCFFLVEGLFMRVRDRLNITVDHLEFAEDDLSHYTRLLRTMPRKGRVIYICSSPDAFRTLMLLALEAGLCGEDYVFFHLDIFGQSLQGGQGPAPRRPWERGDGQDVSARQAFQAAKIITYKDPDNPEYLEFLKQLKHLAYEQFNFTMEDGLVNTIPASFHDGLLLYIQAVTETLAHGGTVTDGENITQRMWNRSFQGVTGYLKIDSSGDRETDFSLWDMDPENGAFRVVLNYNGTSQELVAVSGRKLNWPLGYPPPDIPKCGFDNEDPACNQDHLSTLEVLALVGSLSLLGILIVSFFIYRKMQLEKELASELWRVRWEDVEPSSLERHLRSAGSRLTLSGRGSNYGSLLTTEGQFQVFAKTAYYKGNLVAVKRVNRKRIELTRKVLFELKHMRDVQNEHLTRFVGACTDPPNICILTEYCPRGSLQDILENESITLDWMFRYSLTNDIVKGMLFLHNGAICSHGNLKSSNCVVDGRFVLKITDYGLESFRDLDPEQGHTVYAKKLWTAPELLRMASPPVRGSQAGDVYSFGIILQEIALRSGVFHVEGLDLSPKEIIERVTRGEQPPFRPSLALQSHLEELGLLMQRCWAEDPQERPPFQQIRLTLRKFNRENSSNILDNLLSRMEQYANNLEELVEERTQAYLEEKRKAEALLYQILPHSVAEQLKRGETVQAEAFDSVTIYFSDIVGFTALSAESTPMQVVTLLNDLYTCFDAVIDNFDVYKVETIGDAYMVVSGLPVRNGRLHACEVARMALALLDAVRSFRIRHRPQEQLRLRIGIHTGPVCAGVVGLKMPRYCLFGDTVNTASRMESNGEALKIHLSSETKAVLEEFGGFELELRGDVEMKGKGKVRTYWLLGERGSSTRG
T1 sequence (P78324 whole entry, looked up): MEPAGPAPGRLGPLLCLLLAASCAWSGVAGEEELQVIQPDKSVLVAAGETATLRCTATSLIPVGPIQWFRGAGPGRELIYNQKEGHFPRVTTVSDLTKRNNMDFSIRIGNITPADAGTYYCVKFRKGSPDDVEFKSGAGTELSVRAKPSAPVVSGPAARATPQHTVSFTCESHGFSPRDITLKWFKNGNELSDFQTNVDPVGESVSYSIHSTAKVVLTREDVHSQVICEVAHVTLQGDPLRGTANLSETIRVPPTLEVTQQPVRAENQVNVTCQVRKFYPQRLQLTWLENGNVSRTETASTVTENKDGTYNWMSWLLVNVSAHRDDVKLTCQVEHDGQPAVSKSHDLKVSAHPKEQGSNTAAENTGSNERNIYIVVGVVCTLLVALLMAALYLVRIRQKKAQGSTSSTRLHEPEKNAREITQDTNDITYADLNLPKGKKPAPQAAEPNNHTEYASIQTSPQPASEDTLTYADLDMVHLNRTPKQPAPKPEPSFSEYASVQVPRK
T1 sequence (Q08722 whole entry, looked up): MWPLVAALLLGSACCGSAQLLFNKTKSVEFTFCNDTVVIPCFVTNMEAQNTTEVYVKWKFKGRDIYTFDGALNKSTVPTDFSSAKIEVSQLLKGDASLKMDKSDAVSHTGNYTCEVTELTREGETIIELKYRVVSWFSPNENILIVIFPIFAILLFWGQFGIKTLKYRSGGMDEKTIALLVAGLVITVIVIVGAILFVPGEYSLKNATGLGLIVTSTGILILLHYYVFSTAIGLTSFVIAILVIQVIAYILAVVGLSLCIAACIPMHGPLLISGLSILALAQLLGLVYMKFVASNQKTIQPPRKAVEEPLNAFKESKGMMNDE
Sequence of Parathyroid hormone/parathyroid hormone-related peptide receptor (Homo sapiens) (Q03431 whole entry, looked up): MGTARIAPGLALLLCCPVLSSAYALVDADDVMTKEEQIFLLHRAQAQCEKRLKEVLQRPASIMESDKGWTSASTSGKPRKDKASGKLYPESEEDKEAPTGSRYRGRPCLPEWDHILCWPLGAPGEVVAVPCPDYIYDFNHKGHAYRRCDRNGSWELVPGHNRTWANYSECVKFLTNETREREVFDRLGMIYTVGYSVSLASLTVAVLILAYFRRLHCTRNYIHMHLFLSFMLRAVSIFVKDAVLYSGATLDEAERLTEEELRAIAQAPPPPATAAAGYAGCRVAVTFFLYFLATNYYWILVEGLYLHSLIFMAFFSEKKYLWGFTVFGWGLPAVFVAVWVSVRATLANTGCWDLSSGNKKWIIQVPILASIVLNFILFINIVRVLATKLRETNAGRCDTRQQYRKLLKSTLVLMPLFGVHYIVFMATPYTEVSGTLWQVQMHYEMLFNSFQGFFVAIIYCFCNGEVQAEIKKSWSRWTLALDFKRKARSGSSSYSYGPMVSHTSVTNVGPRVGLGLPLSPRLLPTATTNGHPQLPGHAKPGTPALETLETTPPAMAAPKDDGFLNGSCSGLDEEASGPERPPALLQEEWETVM

CCCCN(CC)c1nc(C)nc2c1c(C)cn2-c1c(C)cc(C)cc1C
inactive: Potency [1] | Potency [2] | Potency [3] | Potency [4]

O=C(Nc1cccc(C(=O)Nc2ccc(S(=O)(=O)O)c3cc(S(=O)(=O)O)cc(S(=O)(=O)O)c23)c1)Nc1cccc(C(=O)Nc2ccc(S(=O)(=O)O)c3cc(S(=O)(=O)O)cc(S(=O)(=O)O)c23)c1
inactive: Potency [1] | Potency [5] | Potency [6] | Potency [7] | Potency [8] | Potency [3] | Potency [9]

O=C(O)Cc1cccc(-c2cc(CCCCCCc3ccc(O[C@H]4O[C@H](CO)[C@@H](O)[C@H](O)[C@@H]4O)c(-c4cccc(CC(=O)O)c4)c3)ccc2O[C@H]2O[C@H](CO)[C@@H](O)[C@H](O)[C@@H]2O)c1
inactive: activity change, negative = inhibition [1] 14.4% [at 0.568 µM] | activity change, negative = cytotoxicity [2] 3.65% [at 0.354 µM] | activity change, negative = inhibition [8] -8.2% [at 0.593 µM] | activity change, negative = cytotoxic [10] 14.4% [at 0.594 µM] | activity change, negative = cytotoxic [11] 1% [at 0.597 µM]

Cc1cc2c(cc1Cl)N(C(=O)Nc1ccc(Oc3cccnc3C)nc1)CC2
inactive: Potency [1] | Potency [12] | Potency [3] | outcome [13] | Potency [4] | Potency [9]

O=C(/C=C/c1ccc(O)cc1)c1ccc(O)cc1O
inactive: Potency [8] | Potency [3] | Potency [4] | Potency [9]
active: Potency [1] 2.82 µM | Potency [12] 1.26 µM

NS(=O)(=O)C#Cc1ccccc1
inactive: Potency [1] | Potency [12] | Potency [3] | outcome [13] | Potency [4] | Potency [9]

CCN(CC)CCCCNc1ncc2cc(-c3c(Cl)cccc3Cl)c(NC(=O)NC(C)(C)C)nc2n1
inactive: Potency [1] | Potency [3] | Potency [4]
active: Potency [2] 16.4 µM

CCNc1nc2c(ncn2[C@H]2C[C@H](O)[C@@H](CO)O2)c(=O)[nH]1
inactive: Potency [1] | Potency [2] | Potency [8] | Potency [3] | outcome [13] | Potency [4]

CN1CC(=O)N/C1=N/C(=O)Nc1cccc(Cl)c1
active: Potency [1] 11.2 µM
inactive: Potency [14] | Potency [15] | Potency [16] | outcome [17] | outcome [18] | Potency [2] | Potency [6] | Potency [7] | Potency [8] | Potency [3] | outcome [13] | Potency [4] | Potency [9] | Potency [10] | Potency [11]

Oc1c(Br)cc(Br)c2cccnc12
inactive: Potency [1] | Potency [14] | Potency [10]
active: Potency [11] 16.8 µM

COc1cc(OC)c(/C=C2/C(=O)Nc3ccccc32)c(OC)c1
inactive: Potency [1] | Potency [12] | Potency [8] | Potency [9]

O=C(O)c1cc([N+](=O)[O-])ccc1NCCCc1ccccc1
active: Potency [1] 10 µM
inactive: Potency [5] | Potency [6] | Potency [7] | Potency [3] | Potency [4] | Potency [9]

O=C(Nc1ccc2[nH]ncc2c1)C1CCC1
inactive: Potency [1] | Potency [2] | Potency [8] | Potency [3] | outcome [13] | Potency [4]

C=CCc1cccc(/C=N/NC(=O)CN2CCN(Cc3ccccc3)CC2)c1O
active: Potency [16] 10.5 µM | Potency [19] 26.4 µM | Potency [20] 4.18 µM
inactive: Potency [1]
